Several values for one entry are separate records, joined by “and”; a condition that tells them apart may be missing. Equal entries are not always repeated. Activity calls are given as the source filed them.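 How the source made its calls, unless noted: active means compounds whose cell count with miR-34 switched on is under 0.7 times the count with it off; inactive means the rest.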

For test [1], the system named is Aerobactin synthetase IucA (Klebsiella pneumoniae). The test is described as follows: inhibition of K. pneumoniae IucA enzyme – biochemical, Tocris library, absorbance (AID 1345561; call rule not given here;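 further: 100% = enzyme without compound and 0% = no enzyme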). To be noted: purified IucA enzyme assay, absorbance (OD) read-out; stronger effect = lower value;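 tested at 8 µM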.
Test [2] is described as follows: viability loss with induced miR-34 in A549 – imaging, A549 dox-inducible miR-34, nuclei and caspase counts, primary screen (AID 1347080). The conditions noted are these: A549 miR-34 inducible, Hoechst nuclei count, 48 h.
The nature of test [3]: galactose survival enhancers in mitochondrial complex I cybrids – cell-based, galactose medium, ATP luminescence, primary screen (AID 1645843;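 active means z-score of at least 1.8 in each of two replicates, scored against plate mean and spread of sample wells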;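 further: positive z means more ATP and so rescue of galactose-driven cybrid death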). The conditions noted are these: complex I mutant cybrid cells, 72 h, stronger effect = higher value.
Where [4] appears, read: stronger effect = lower value, cell number ratio, induced over uninduced.
[5] abbreviates: measured here: relative caspase fold change +Dox/-Dox.
Setting [6] is: measured here: total cells with miR-34 induction, stronger effect = lower value.
Setting [7] is: measured here: total cells without miR-34 induction.

As a reminder, the remaining activity is the signal under treatment as a percentage of the control signal. For `COc1cc2c(cc1O)C(CCc1ccc(Cl)cc1)N(C)CC2` (configuration not stated), in test [1], the remaining activity was 109% (inactive). Besides, the fold change in test [2] (setting [4]) was 0.951 (inactive); in test [2] (setting [5]) it was 1.1. The cell count in test [2] (setting [6]) was 7110; in test [2] (setting [7]), 7480. For the same compound, in test [3], the z-score was -0.615 (inactive).
For the compound `C[C@H](NC[C@H](O)CP(=O)(O)CC1CCCCC1)c1ccc(Cl)c(Cl)c1`, the remaining activity in test [1] was 121% (inactive). Besides, the fold change was 0.971 (inactive) in test [2] (setting [4]) and 0.73 in test [2] (setting [5]). In addition, the results for the cell count in test [2] (setting [6]) and in test [2] (setting [7]) were 10100 and 10400, respectively. Moreover, the z-score in test [3] is 0.2 (inactive).
As to `CCCCC1(C2CCCC2)Cc2cc(OCCCC(=O)O)c(Cl)c(Cl)c2C1=O` (configuration not stated), the remaining activity in test [1] is 98.2% (inactive). The fold change is 0.969 (inactive) in test [2] (setting [4]) and 0.91 in test [2] (setting [5]). Also, the results for the cell count in test [2] (setting [6]) and in test [2] (setting [7]) were 7490 and 7730, respectively. For the same compound, the z-score in test [3] was 3.13 (active).
For the compound `O=C1/C(=C/c2ccccc2)C[C@@]2(O)C3Cc4ccc(O)c5c4[C@@]2(CCN3CC2CC2)[C@H]1O5`, in test [1], the remaining activity is 97.5% (inactive). Moreover, the fold change in test [2] (stronger effect = lower value) was 1.1 (inactive); in test [2] (setting [5]) it was 0.83. Besides, the values for the cell count in test [2] (setting [6]) and in test [2] (setting [7]) were 919 and 833, respectively. For the same compound, the z-score in test [3] was -1.12 (inactive).
With `c1ccc(CC(c2ccccc2)N2CCCCC2)cc1` (configuration not stated), the remaining activity in test [1] is 103% (inactive). Besides, the results for the fold change in test [2] (stronger effect = lower value) and in test [2] (setting [5]) were 0.958 (inactive) and 0.814, respectively. In addition, the cell count in test [2] (setting [6]) is 9440; in test [2] (setting [7]), 9860. For the same compound, in test [3], the z-score is -0.99 (inactive).
`CN(C(=O)Cc1ccc(Cl)c(Cl)c1)[C@H](CN1CCCC1)c1ccccc1`: the remaining activity in test [1] was 98.2% (inactive). Besides, the fold change in test [2] (setting [4]) is 0.987 (inactive); in test [2] (setting [5]) it was 0.762. Also, the cell count in test [2] (setting [6]) is 7540; in test [2] (setting [7]), 7640. In addition, the z-score in test [3] was -0.625 (inactive).
Regarding `CCCOc1ccc2[nH]cc(C3=CCNCC3)c2n1`, the remaining activity in test [1] was 119% (inactive). Besides, the fold change in test [2] (setting [4]) is 0.982 (inactive); in test [2] (setting [5]), 0.876. The cell count was found to be 9040 in test [2] (setting [6]) and 9210 in test [2] (setting [7]). For the same compound, in test [3], the z-score was -0.37 (inactive).
For the compound `N[C@]1(C(=O)O)CC[C@@H](C(=O)O)C1` (racemic), the remaining activity in test [1] is 103% (inactive). Also, the values for the fold change in test [2] (setting [4]) and in test [2] (setting [5]) were 0.971 (inactive) and 0.73, respectively. In addition, the cell count in test [2] (setting [6]) worked out at 7990; in test [2] (setting [7]), 8230. The z-score in test [3] was 0.095 (inactive).
Take `COC1(C[S@@](=O)c2ccccc2)CCN(CCc2c[nH]c3ccc(F)cc23)CC1`: the remaining activity in test [1] was 113% (inactive). In addition, the fold change in test [2] (setting [4]) was 0.956 (inactive); in test [2] (setting [5]), 1.03. In addition, the cell count in test [2] (setting [6]) amounted to 8390; in test [2] (setting [7]), 8770. In addition, the z-score in test [3] is -0.4 (inactive).
For `CCOC(=O)c1ncn2c1CN(C)C(=O)c1cc(N=[N+]=[N-])ccc1-2`, in test [1], the remaining activity is 97.3% (inactive). Moreover, the values for the fold change in test [2] (setting [4]) and in test [2] (setting [5]) were 0.891 (inactive) and 1.09, respectively. Moreover, the results for the cell count in test [2] (setting [6]) and in test [2] (setting [7]) were 7930 and 8900, respectively. For the same compound, in test [3], the z-score is 0.06 (inactive).
For the compound `C=C(C)[C@@H]1CCC(C)=C[C@H]1c1c(OC)cc(C)cc1OC`, the remaining activity in test [1] was 106% (inactive). Also, the fold change in test [2] (setting [4]) was 0.943 (inactive) and 0.926 (inactive); in test [2] (setting [5]) it was 0.715 and 0.958. For the same compound, the cell count is 5230 and 8980 in test [2] (setting [6]); 5540 and 9700 in test [2] (setting [7]). Moreover, the z-score in test [3] is -0.105 (inactive).
Turning to `Cc1nnc2ccc(-c3cccc(C(F)(F)F)c3)nn12`, the remaining activity in test [1] is 126% (inactive). The fold change in test [2] (stronger effect = lower value) is 0.912 (inactive); in test [2] (setting [5]), 0.497. Also, the cell count in test [2] (setting [6]) amounted to 9060; in test [2] (setting [7]) it was 9940. For the same compound, in test [3], the z-score is 0.155 (inactive).

(Values after PubChem BioAssay.)
